Pf apPOL block = Pf-apPOL inhibitors, biochemical, fluorescence | Recombinant Pf-apPOL, molecular beacon fluorescence, 1.5 h | inhibition, % at 10 µM | Plasmodium falciparum apicoplast DNA polymerase (apPOL) | actives 0.25% (n = 210,000)
mHTT CaM bind = mutant huntingtin-calmodulin interaction inhibitors – biochemical, AlphaScreen, primary screen; P42858; AlphaScreen His-mHTT/GST-CaM binding, luminescence; inhibition, % at 15 µM; actives 3.6% (n = 190,000); AID 1671202, 2021
Of the large screens only hits and unclear results are named; the others gave an inactive call. This is a sample that favours compounds with a hit; in the whole collection about 3.6% have one here. No stated cut-off is given here; in the data, active means inhibition above about 50%; inactive means the rest.

NS(=O)(=O)c1ccc(N2CCOCC2)c([N+](=O)[O-])c1	none (no result: mHTT CaM bind)
O=C1c2ccccc2C(=O)c2c1oc1c3c(ccc21)OCN(C1CCCCC1)C3	mHTT CaM bind 84
CCOc1cc(/C=C2/C(=O)ON=C2C)ccc1OCc1cccc(F)c1	mHTT CaM bind 93
O=C(O)c1ccccc1C=Cc1cccs1	none (no result: mHTT CaM bind)
COCCn1cc2c3c(cccc31)CN(C(=O)c1ccccc1OC)CC2	mHTT CaM bind 52
COc1ccc(CCNC(C)=O)cc1	none
O=C(Nc1cc(F)ccc1F)C1CCN(c2ncnc3c2nc2n3CCCCC2)CC1	none
COC(=O)c1cnc2nc(C)ccc2c1Nc1cccc(Cl)c1	none
N#Cc1nc(COc2ccccc2Cl)oc1N1CCN(Cc2ccccc2)CC1	mHTT CaM bind 52
CSc1ccc(N2CC(c3nnc(NC(=O)Cc4cccs4)o3)CC2=O)cc1 (centres undefined)	none
CC(=O)N(C)c1ccc(N=C2C(=O)Nc3cc(Br)c(C)cc32)cc1	none
COCCn1cc2c3c(cccc31)CN(C(=O)c1ccccc1F)CC2	none
O=C1Nc2ccccc2SC1c1ccccc1 (centres undefined)	none (no result: mHTT CaM bind)
CCOC(=O)C1CCCCN1S(=O)(=O)c1ccc2[nH]c3c(c2c1)CCCC3 (centres undefined)	mHTT CaM bind 62
CCCCCCn1c(SCC(O)CO)nc2c1c(=O)[nH]c(=O)n2C (centres undefined)	none
O=C(c1ccc2nc3cc(Cl)ccc3c(=O)n2c1)N1CCN(c2ccc([N+](=O)[O-])cc2)CC1	none
O=C1CCC[C@@H]2C=C[C@H](c3ccc(Br)cc3)[C@H]3CCN1[C@@H]32	mHTT CaM bind 52
Cc1ccc(C(=O)N/C(=C\c2ccccc2F)c2nc3ccccc3[nH]2)cc1	none
COc1ccccc1NC(=O)CN1CCC2(CC1)N=C(c1cccc(C)c1)C(=O)N2	mHTT CaM bind 50
CCN(CC)c1ccc(/C=C2/N=C(c3ccccc3)NC2=O)cc1	mHTT CaM bind 88.0
Cc1cc(NC(=O)c2cccc([N+](=O)[O-])c2)no1	none
Cc1ccnc(NC(=O)CSc2ccccn2)c1	none (no result: mHTT CaM bind)
COC(=O)N1C/C=C\C(c2ccc(OC)cc2)N(Cc2ccc(F)cc2)C(=O)C1 (centres undefined)	none
CC(Oc1cccc(Cl)c1)C(=O)N1CCN(c2ccc([N+](=O)[O-])cc2)CC1 (centres undefined)	none
COc1cccc(C2CC(c3ccc(C)c(C)c3)=NC3(CCN(C)CC3)N2)c1O (centres undefined)	none
CN1CCN(C(=O)c2csc(N3CCN(c4ccccc4F)CC3)n2)CC1	none
NS(=O)(=O)c1ccc(S(=O)(=O)Nc2ccc(Cl)c(Cl)c2)cc1	none
CN(C)c1ccc(-c2nc3ccc(N)cc3[nH]2)cc1	mHTT CaM bind 56
Clc1ccc(C2C=C(c3ccccc3)Nc3nnnn32)cc1 (centres undefined)	none
Cc1nc2c(-c3ccc(Cl)cc3)c[nH]n2c(=O)c1Cl	none
Cc1ccc(Nc2nc(-c3ccc(F)cc3)cs2)cc1Cl	mHTT CaM bind 63.5
CC(=O)c1sc(Nc2ccc(N(C)C)cc2)nc1C	none
Cc1c(C2=N/C(=C\c3ccc4c(c3)OCO4)C(=O)O2)cccc1[N+](=O)[O-]	none
C=CCOc1ccc(C(C2=C(O)CC(C)(C)CC2=O)C2C(=O)CC(C)(C)CC2=O)cc1OC (centres undefined)	none
COc1ccccc1NCC(O)Cn1ccc2ccccc21 (centres undefined)	none
CCOc1cc(/C=C/c2ccc3cccc(O)c3n2)ccc1O	none
Fc1ccc(C2Oc3ccccc3C3=C2C(c2cccs2)n2ncnc2N3)cc1 (centres undefined)	mHTT CaM bind 61.0
Cc1cc(=O)[nH]c(-n2nc(C3CC3)cc2NC(=O)C2(c3ccc(Cl)cc3)CCCC2)n1	mHTT CaM bind 57
CCN1CC2=C(OC(N)=C(C#N)C2c2cccs2)/C(=C/c2cccs2)C1 (centres undefined)	mHTT CaM bind 60 (no result: Pf apPOL block)
CN(C)c1ccc(Nc2cccc3nccnc23)cc1	mHTT CaM bind 61
COc1ccc(/C=C/C(=O)Nc2c3c(nn2-c2ccc(Cl)cc2)CSC3)cc1OC	none
CCCCC(=O)N1CCc2c(c(C(=O)NCc3ccccc3)nn2C)C1	none
O=C(C1CC1c1ccc(F)cc1)N1CCN(C(=O)C2(c3ccccc3)CCOCC2)CC1 (centres undefined)	none
NNC(=O)c1nc[nH]c1C(=O)Nc1ccccc1	mHTT CaM bind 81
COc1ccc(CN(CC(O)COCc2ccccc2)S(=O)(=O)c2ccccc2Br)cc1 (centres undefined)	mHTT CaM bind 86
CCOc1ccc(NC(=O)CCC(=O)O)c([N+](=O)[O-])c1	none
CC(C)(C)c1cc(C(=O)O)cc(C(C)(C)C)c1O	none
COC(=O)Oc1c(Cl)cc2oc(=O)sc2c1[N+](=O)[O-]	mHTT CaM bind 81
COc1ccc2nc(N3CCCC(C(=O)NCCc4ccccc4)C3)sc2c1 (centres undefined)	none
Cc1ccccc1NC(=O)c1ccc(C)c(S(=O)(=O)Nc2cccc(C(=O)O)c2)c1	none
Cc1ccc(C)c(Cc2c(C)nc3c(C(=O)NC4CCCCC4)cnn3c2C)c1	none
O=C(O)c1ccc(Nc2cc(N3CCOCC3)c3noc4c3c2C(=O)c2ccccc2-4)cc1	mHTT CaM bind 55
CC(C)CCNC(=O)C1CCCN(c2ncc(-c3cccc(F)c3)cn2)C1 (centres undefined)	none
O=c1[nH]c2ccccc2c(=O)n1Cc1ccccc1	none
COC(=O)c1cccc(C(=O)N2CCN(c3cc(Cl)ccc3C)CC2)n1	mHTT CaM bind 97
COc1cccc2c1OC1(CCCCC1)N1N=C(c3ccco3)CC21 (centres undefined)	none
Cc1cccc(C(=O)N2CCCC2COc2ccc(C(=O)N3CCOCC3)cc2)c1 (centres undefined)	none
COCCN1CCC(CNC(=O)c2ccccc2Cl)CC1	none
COc1ccc(Cl)cc1NC(=O)c1c(NCc2ccccn2)sc2c1CCCC2	mHTT CaM bind 75
C(=Nc1cc(-c2ccccc2)nn1-c1ccccc1)c1cccnc1	mHTT CaM bind 50
COc1cccc(N2CC(C(=O)Nc3c(C(N)=O)oc4ccccc34)CC2=O)c1 (centres undefined)	mHTT CaM bind 59.0
COc1ccc(Cl)cc1NC(=O)c1cc(-c2ccc(Br)cc2)on1	none
CCOC(=O)N1CCc2nn(CC(=O)Nc3ccc(OCC)cc3)c(=O)cc2C1	none
Cc1ccc(C(=O)NC2CCN(c3ccccc3C(=O)N3CCCCC3)CC2)cc1	none
Cc1ccc(-c2nnc(CCC(=O)NC3CC3)c(=O)[nH]2)cc1	none
Cc1noc(-c2ccccc2Cl)c1C(=O)NCCc1ccc(F)cc1	mHTT CaM bind 55
CCCC1c2cccn2CCN1C(=O)Nc1ccc(F)cc1 (centres undefined)	none
CN(CC(=O)NCc1ccccc1)S(=O)(=O)c1ccc2[nH]c3c(c2c1)CCCC3	none
O=C(O)CCNCc1ccccc1	none
O=C(Cc1cccs1)Nc1cnc(-c2ccccc2)nc1	mHTT CaM bind 51
O=S(=O)(c1ccccc1)c1nc(C(c2ccccc2)c2ccccc2)oc1N1CCOCC1	none
COC(=O)Nc1ccc2c(c1)C(=O)N(C)CCO2	none
CCNC(=O)CCC(=O)N1CC2CCCN2c2ccccc21 (centres undefined)	none
O=C(CCS(=O)(=O)c1ccccc1)NC1CS(=O)(=O)CC1Cl (centres undefined)	none

Screens deposited in PubChem BioAssay by University of Kansas High Throughput Screening Laboratory.
